NTMT1 inhibitor: Primary qHTS for Inhibitors of N-terminal methyltransferase 1 (NTMT1): MTaseGlo Assay; NTMT1 MTase-Glo SAH luminescence, purified enzyme; Potency, µM (titrated, usually from 114 µM), without a hit: at the highest dose activity change, negative = inhibition, most hits filed as inhibitors; hit rate 2.5% among 59,000; AID 1645870, 2021;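 further: potency means the concentration at half of the fitted maximal effect; plate controls were DMSO vehicle for no effect and no enzyme for full effect; nearly all actives have a fitted effect of over 65% in size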
Target sequence (Q9BV86 whole entry, looked up): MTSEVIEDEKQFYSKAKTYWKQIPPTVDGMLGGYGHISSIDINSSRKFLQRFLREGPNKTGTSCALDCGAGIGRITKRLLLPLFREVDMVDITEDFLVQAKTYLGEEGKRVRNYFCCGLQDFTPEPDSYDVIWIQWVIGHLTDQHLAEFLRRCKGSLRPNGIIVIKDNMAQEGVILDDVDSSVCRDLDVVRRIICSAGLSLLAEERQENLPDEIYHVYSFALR
HTT-AS promoter: Primary qHTS for Identification of Small Molecule Activators of Huntingtin-Antisense Promoter Activity. HEK293 HTT-AS promoter firefly luciferase reporter, 24 h; response scale: percent change from vehicle, -100% = no light. Potency, µM (titrated, usually from 57.5 µM), inactives show at the highest dose activity change, positive = activation, hits mostly activators. hit rate 0.24% among 48,000; further: potency means the concentration at half of the fitted maximal effect; nearly all actives have a fitted effect of over 55% in size
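HEK293 Fluc reporter, 2,500 cells/well, 24 h pre-culture; cpds up to 57.5 uM final, 24 h 37 degrees C; Dual-Glo, 10 min RT; normalized vehicle = 0%, zero RLU = -100%.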
HTT prom inh: Primary qHTS for Identification of Small Molecule Inhibitors of Huntingtin Promoter Activity; hit rate 0.93% among 48,000; Potency, µM (highest dose often 57.5 µM), for the others: at the top dose activity change, negative = inhibition, usual class: inhibitors; AID 1508623, 2021; HEK293 HTT promoter firefly luciferase reporter, 24 h; further: potency means the concentration at half of the fitted maximal effect; nearly all actives have a fitted effect of over 50% in size
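Luminescence was read after Dual-Glo reagent and a 10 min room-temperature incubation. Values were normalized to vehicle (0% activity) and zero RLU (-100% activity). Reporter HEK293 cells had been exposed to compounds (up to 57.5 uM final) for 24 h.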
GPR32 ag: qHTS for Agonists of Human Resolvin D1 Receptor DRV1; activation, % at 76.9 µM; hit rate 2.5% among 48,000; Probable G-protein coupled receptor 32 (Homo sapiens), O75388; CHO-K1 GPR32 beta-arrestin PathHunter luminescence, 90 min; zero percent set by DMSO-only wells;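 active means activation of at least 60% and not above a set upper limit, about 1 call in 100 departs from these limits; inconclusive means activation of 40% to 60%, or above that upper limit; inactive means activation under 40%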; further: 0% is about no effect
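PathHunter enzyme-fragment complementation, CHO-K1 GPR32 stable line; 2,500 cells/well, overnight attach; cpd 90 min 37 °C 5% CO2; detection reagent 1 h RT; chemiluminescence. DMSO = EC0.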
DYRK1A inh-1: Assay for Inhibitors of Dual-Specificity Tyrosine-(Y)-Phosphorylation Regulated Kinase 1A (Kinase-Glo assay). hit rate 80% among 100. AID 2705, 2010. Potency, µM (highest dose often 76.9 µM), for the others: at the top dose activity change, negative = inhibition, most hits filed as inhibitors. recombinant DYRK1A, Kinase-Glo ATP depletion luminescence. shares compounds with NTMT1 inhibitor
CLK4 inh-1: Confirmation Assay for Inhibitors of CDC-like Kinase 4 (Kinase-Glo Assay): SAR round 2 | recombinant Clk4, Kinase-Glo ATP luminescence, 4.5 h | AID 493204, 2011 | shares compounds with NTMT1 inhibitor | Potency, µM (series often up to 76.9 µM), without a hit: at the highest dose activity, negative = inhibition, actives largely listed as inhibitors | hit rate 90% among 90
Target sequence (Q9HAZ1 whole entry, looked up): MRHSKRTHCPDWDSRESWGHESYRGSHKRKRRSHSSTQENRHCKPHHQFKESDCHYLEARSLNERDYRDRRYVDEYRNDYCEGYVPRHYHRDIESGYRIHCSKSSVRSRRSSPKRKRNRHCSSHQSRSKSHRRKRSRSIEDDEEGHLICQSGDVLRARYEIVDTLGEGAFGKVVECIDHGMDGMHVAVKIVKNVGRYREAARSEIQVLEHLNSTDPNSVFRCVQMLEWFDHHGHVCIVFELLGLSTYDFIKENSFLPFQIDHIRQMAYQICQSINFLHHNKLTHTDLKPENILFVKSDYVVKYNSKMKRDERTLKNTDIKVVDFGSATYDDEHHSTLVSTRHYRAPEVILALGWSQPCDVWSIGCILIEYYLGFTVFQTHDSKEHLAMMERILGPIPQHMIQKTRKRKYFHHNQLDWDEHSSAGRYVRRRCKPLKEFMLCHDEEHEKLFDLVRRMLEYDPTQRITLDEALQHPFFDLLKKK
CLK4 inh-2: Kinase Inhibition Study on Inhibitors of CDC-like Kinase 4 (Reaction Biology data): SAR round 2 | shares compounds with NTMT1 inhibitor | Reaction Biology kinase assay, 10 uM ATP | Potency, µM, hits mostly inhibitors | hit rate 100% among 65 | AID 504421, 2011; calls by dose curve
DYRK1A inh-2: Kinase Inhibition Study on Inhibitors of Dyrk1a (Reaction Biology data). Potency, µM, actives largely listed as inhibitors. Reaction Biology kinase assay, 10 uM ATP. shares compounds with NTMT1 inhibitor. hit rate 90% among 65. AID 504424, 2011;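 active means compounds that showed inhibition of Dyrk1a and received a fitted potency; inactive means compounds that showed no inhibition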
CLK2 inh: Kinase Inhibition Study on Inhibitors of CDC-like Kinase 2 (Reaction Biology data). shares compounds with NTMT1 inhibitor. Reaction Biology kinase assay, 10 uM ATP. Potency, µM, actives largely listed as inhibitors. hit rate 90% among 65;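 active means compound that inhibits Clk2 kinase in the dose series, with an IC50 potency reported; inactive means no inhibition seen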
CLK3 inh: Kinase Inhibition Study on Inhibitors of CDC-like Kinase 3 (Reaction Biology data) | shares compounds with NTMT1 inhibitor | recombinant CLK3 kinase assay, 10 uM ATP | Potency, µM, hits mostly inhibitors | hit rate 40% among 65;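 active means compounds that inhibited Clk3 enough in the ten-dose series to give a half-maximal potency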
DYRK1B RBC: Kinase Inhibition Study on Inhibitors of Dyrk1b (Reaction Biology data); Recombinant Dyrk1b kinase assay, 10 uM ATP; shares compounds with NTMT1 inhibitor; hit rate 80% among 65; Potency, µM, actives largely listed as inhibitors;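 active means compounds whose dose response shows an inhibitor phenotype against the kinase Dyrk1b; inactive means compounds showing no inhibitor phenotype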
CLK1 RBC: Kinase Inhibition Study on Inhibitors of CDC-like Kinase 1 (Reaction Biology data) | shares compounds with NTMT1 inhibitor | recombinant Clk1 kinase assay, 10 uM ATP | Potency, µM, most hits filed as inhibitors | hit rate 90% among 65 | AID 504430, 2011;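 active means compounds that block the splicing kinase Clk1 enough to give a fitted half-inhibition concentration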
NNMT inh: Counterscreen qHTS for Inhibitors of N-terminal methyltransferase 1 (NTMT1): NNMT MTaseGlo assay | NNMT MTase-Glo luminescence, SAH detection | hit rate 10% among 120 | shares compounds with NTMT1 inhibitor | Potency, µM (top dose mostly 57.1 µM), for inactives: at the top dose activity, negative = inhibition, hits mostly inhibitors
Starred values were filed as active, the others as inactive; ! = a repeat was not active; [ ] = another dose, or the depositor's remark. Shown are actives, neighbours in structure and some others; about 4.6% of the full set was active somewhere. Unless noted, the call rests on the fitted dose curve; in most records, active means well fitted curve in the direction sought with a large enough effect; inconclusive means small, poorly fitted or top-dose-only effect, or another doubt; inactive means no such curve, though single readings can be large; an effect the other way counts as inactive or inconclusive.

What do the screens show for `CC(c1ccco1)N(C)c1ncnc2ccc(-c3ccc4c(c3)OCO4)cc12` (stereo not given)?
DYRK1A inh-1: 0.26µM*

What do the screens show for `CN(C)CCCNc1ncnc2ccc(-c3ccc4c(c3)OCO4)cc12`?
NTMT1 inhibitor: inconclusive; CLK4 inh-1: 1µM*

What do the screens show for `Cc1nc(-c2ccc(F)cc2)sc1CCNC(=O)c1ccco1`?
NTMT1 inhibitor: 9%; HTT-AS promoter: inconclusive; HTT prom inh: 7%; GPR32 ag: -3

How did CN(c1ccc(NC(=O)Nc2ccccc2)cc1)S(=O)(=O)c1cnn(-c2ccc(F)cc2)c1 do in these assays?
NTMT1 inhibitor: 4%[57.5 µM]

What do the screens show for `CC1=CC(=O)C2(OC3OC(C)C(O)C(OC(=O)/C=C/c4ccccc4)C3O)C=COC(OC3OC(CO)C(O)C(O)C3O)C12` (stereo not given)?
NTMT1 inhibitor: 20%[12.6 µM]

Results for Cc1ccc(CNc2ncnc3ccc(-c4ccoc4)cc23)o1 ?
NTMT1 inhibitor: -5%; DYRK1A inh-1: 6.5µM*

How did FC(F)(F)c1ccccc1-c1nc(NCc2ccc(Cl)cc2)c2ccccc2n1 do in these assays?
NTMT1 inhibitor: 6%

What do the screens show for `c1nc(NCC2CCCCC2)c2cc(-c3ccc4c(c3)OCO4)ccc2n1`?
NTMT1 inhibitor: inconclusive; CLK4 inh-1: 0.073µM*; CLK4 inh-2: 0.15*; DYRK1A inh-2: 0.19µM*; CLK2 inh: 0.86µM*; CLK3 inh: 5.3µM*; DYRK1B RBC: 1.1µM*; CLK1 RBC: 0.51µM*

Results for O=C(COc1ccccc1)Nc1ccc2nc(SCCOc3ccccc3)sc2c1 ?
NTMT1 inhibitor: 1%; HTT-AS promoter: -1%; HTT prom inh: 4%; GPR32 ag: -5

How did COc1ccc2nc(-c3cc(OC)c(OC)c(OC)c3)cc(C(=O)NCC(=O)Nc3ccc(C(C)=O)cc3)c2c1 do in these assays?
NTMT1 inhibitor: 5%[57.5 µM]; NNMT inh: inconclusive

Results for CC(O)c1ccc(-c2ccc3ncnc(NCCc4cnc[nH]4)c3c2)o1 (stereo not given) ?
NTMT1 inhibitor: inconclusive; CLK4 inh-1: 1.5µM*

What do the screens show for `Cc1ccc(CN(C)c2ncnc3ccc(-c4ccc(C(=O)O)o4)cc23)o1`?
NTMT1 inhibitor: 2%; CLK4 inh-1: 0.52µM*

Results for O=C(O)CCc1nc2ccccc2[nH]1 ?
NTMT1 inhibitor: inconclusive; HTT-AS promoter: -10%; HTT prom inh: 4%; GPR32 ag: 0

How did Cc1occc1-c1ccc2ncnc(NCCc3cnc[nH]3)c2c1 do in these assays?
NTMT1 inhibitor: inconclusive; DYRK1A inh-1: 9.2µM*

How did CC/C(=C(\c1ccc(O)cc1)c1ccc(OCCNC)cc1)c1ccccc1 do in these assays?
NTMT1 inhibitor: 22µM*; NNMT inh: inconclusive

What do the screens show for `CC(C)c1cc2c(c(O)c1O)[C@@]13CCCC(C)(C)C1[C@@H](O)[C@@H]2OC3=O` (stereo not given in full)?
NTMT1 inhibitor: inconclusive; NNMT inh: -10%[38.3 µM]

Results for NCCNc1ncnc2ccc(-c3ccc4c(c3)OCO4)cc12 ?
DYRK1A inh-1: 0.18µM*; CLK4 inh-2: 8.4*; DYRK1A inh-2: 5.5µM*; CLK2 inh: 6.4µM*; CLK3 inh: 15µM*; DYRK1B RBC: inactive; CLK1 RBC: 5.6µM*

What do the screens show for `CCOc1cc2ncc(C#N)c(Nc3ccc(F)c(Cl)c3)c2cc1NC(=O)/C=C/CN(C)C`?
NTMT1 inhibitor: 1.1µM*; NNMT inh: 16µM*

Results for Nc1[nH]nc2nnc(-c3c(-c4ccccc4)nn4ccccc34)cc12 ?
NTMT1 inhibitor: 8.9µM*; HTT-AS promoter: -18%; HTT prom inh: -3%; NNMT inh: 11µM*

What do the screens show for `O=C(CCNC(=O)c1ccc(OC(F)(F)F)cc1)N[C@@H]1CCCc2ccccc21`?
NTMT1 inhibitor: 9%

How did Nc1ccc(C(=O)Nc2cccc(-c3nc(N4CCOCC4)c4oc5ncccc5c4n3)c2)cn1 do in these assays?
NTMT1 inhibitor: 11%; HTT-AS promoter: -28%; HTT prom inh: inconclusive; NNMT inh: -18%

What do the screens show for `c1nc(N2CCNCC2)c2cc(-c3ccc4c(c3)OCO4)ccc2n1`?
NTMT1 inhibitor: inconclusive; CLK4 inh-1: 0.58µM*

Results for CC12CCC3c4ccc(O)cc4CCC3C1CC(OC1OC(C(=O)O)C(O)C(O)C1O)C2O (stereo not given) ?
NTMT1 inhibitor: 16%[57.5 µM]

How did Cc1ccc(OCCn2c(CCNC(=O)c3cccc4ccccc34)nc3ccccc32)cc1 do in these assays?
NTMT1 inhibitor: 5%[57.5 µM]

Results for CN1CCN(c2ccc(NC(=O)CN(C)Cc3c(O)ccc4ccccc34)cc2)CC1 ?
NTMT1 inhibitor: -6%[57.5 µM]

Compound activity as filed in PubChem BioAssay.
